FAS TE block = inhibitors of human fatty acid synthase thioesterase domain; P49327; recombinant FAS-TE, OMFH fluorogenic substrate, fluorescence endpoint; inhibition, % at 15 µM; 360,000 tested, 0.67% active; AID 602261;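 active means compounds whose normalised, plate-corrected inhibition of enzyme fluorescence in the single-dose primary screen is 50% or more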;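 further: 0% = DMSO with enzyme and 100% = substrate without enzyme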
rCAG binder = molecules binding r(CAG) RNA repeats. r(CAG) RNA repeat, TO-PRO-1 dye displacement fluorescence. inhibition, % at 3 µM. 370,000 tested, 1.3% active. AID 651821;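 active means inhibition above the plate cutoff, the mean of all test compounds on that plate plus 3 SD, cut at about 35% in these data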;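 further: 0% = DMSO alone and 100% = 100 µM mitoxantrone as full dye displacement; higher means more dye released from RNA so lower well fluorescence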
GRIN3A LBD mod = modulators (binders) of human NR3A ligand-binding domain. 340,000 tested, 2.5% active. NR3A LBD differential scanning fluorimetry, Tm shift; 0% = protein alone, 100% = glycine-bound protein. AID 1259313. Tm shift relative to glycine control, % at 25 µM;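 active means melting temperature shift of at least 10% of the positive control shift, at one fixed dose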
Myeloid diff 2 = myeloid differentiation induction | ER-HoxA9 myeloid progenitors, lysozyme-GFP differentiation, flow cytometry | calls only at 10 µM | 360,000 tested, 1% active | AID 624256;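 active means normalized GFP-positive differentiation at or above the plate's own cutoff, the solvent-only control mean plus 3 SD; inconclusive means no clear call, values can overlap the other calls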;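 further: cells exposed to compound for four days before flow analysis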
MPTP inh = permeability transition pore inhibition; isolated mouse mitochondria, Ca2+ swelling absorbance, 30 min; inhibition, % at 10 µM; 360,000 tested, 1.4% active; AID 602449;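 active means inhibition of 50% or more, scaled per plate between neutral and stimulator controls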;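 further: 0% = DMSO wells given calcium and 100% = 1 mM EGTA wells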
* = called active by the depositor; i = inactive; ? = inconclusive; . = no result given; + = active, no number. Rows were chosen to be rich in hits. Some 5.7% of all compounds tested hit in one or more screens of this group.

SMILES	FAS TE block	rCAG binder	GRIN3A LBD mod	Myeloid diff 2	MPTP inh
COc1ccc(S(=O)(=O)N(C)CC(=O)NCc2ccco2)cc1Cl	-4	-2	2	+	0
CCCNC(=S)Nc1cc2oc3ccccc3c2cc1OC	22	11	18*	i	0
O=C(NCc1ccc(Cl)cc1)OCCN1C(=O)CCC12CCC(c1ccccc1)CC2 (stereo not given)	.	1	.	.	.
Nc1c(C(=O)c2ccc(Cl)cc2)sc2nsc(SCCN3CCOCC3)c12	-15	0	-1	+	12
O=C(Nc1cccnc1)c1ccc(Cl)c(S(=O)(=O)N2CCCCC2)c1	2	-4	4	i	-2
Cc1c(Cl)cccc1Nc1nc(N)nc(CSc2nc3ccccc3s2)n1	23	8	11*	i	-1
O=C(N/N=C/c1ccsc1)c1cc(-c2cccs2)nc2ccccc12	2	7	12*	i	3
COCC(=O)NCCc1ccc(S(N)(=O)=O)cc1	-1	-2	2	+	0
CC(C)(C)C1N=C(c2ccc3ccccc3c2)OC1=O (stereo not given)	-9	2	0	i	-2
O=C(O)c1ccc(/C=N/Nc2nnnn2-c2ccccc2)cc1	-10	2	10*	i	10
CCOC(=O)C1(CC2CCCCO2)CCN(S(=O)(=O)c2c(C)nn(C)c2C)CC1 (stereo not given)	-4	-2	-1	i	-2
COc1ccc(OC)c(/C=N/NC(=O)Cc2nc3ccccc3[nH]2)c1	0	12	-6	i	0
C/C(=N/NC(=O)c1ccncc1)c1cc2ccc(O)cc2oc1=O	-159	i	1	i	-11
Cc1ccc(NC(=O)COc2ccc(/C(N)=N/O)cc2)cc1C	-15	0	14*	i	40
Cc1ccc(F)cc1CNC(=O)C1CCC(=O)N(CCCN2CCCC2=O)C1 (stereo not given)	-4	-5	13*	i	-2
COc1ccc([N+](=O)[O-])cc1NS(=O)(=O)c1ccc(C)cc1	19	2	-25	i	0
O=C(NC(=S)NCCO)c1sc2ccccc2c1Cl	-2	5	-2	i	2
CCOC(=O)c1ccc(NC(=O)Nc2cccc(C)n2)cc1	-3	0	-5	i	5
CN(CC(=O)Nc1ccc(SC(F)F)cc1)C1CCCCC1	6	-6	-1	i	1
FC(F)(F)c1ccc(-c2nc3ccccc3s2)cc1	0	3	.	i	2
CCOC(=O)N1CCN(C(=O)C[C@H]2C[C@@]3(C(=O)OC)C(=C[C@H](COCc4ccccc4)O[C@@H]3C)N(Cc3ccc4c(c3)OCO4)C2=O)CC1	.	2	.	.	.
O=C(N/N=C/c1ccc(Cl)cc1)c1sccc1OCc1ccc(F)cc1	39	6	22*	?	3
CC1CCN(c2cc(N3CCOCC3)c(F)cc2[N+](=O)[O-])CC1	17	-1	15*	i	1
CN(C)c1cccc(/C=C2\CC3(OC(=O)c4ccco4)CCCN2C3)c1 (stereo not given)	.	1	.	.	.
CC(C)c1c(C(=O)N/N=C/c2cccc(OCc3ccccc3)c2)nnn1-c1nonc1N	25	4	24*	i	7
SMILES	FAS TE block	rCAG binder	GRIN3A LBD mod	Myeloid diff 2	MPTP inh
Cn1c(-c2ccsc2)c(-c2cccs2)c2cc(-c3ccc4[nH]ccc4c3)ccc21	17	34	10	i	0
COc1ccc(C(=O)NC(=S)Nc2ccc(N3CCCC3)cc2)cc1	9	0	1	i	0
Cc1ccc(N(CC(=O)O)S(C)(=O)=O)cc1Cl	-8	-1	12*	i	0
Nc1nn2c(-c3ccccc3)cc(=O)[nH]c2c1N=Nc1ccc(O)cc1	3	19	27*	i	9
Cn1cnnc1Sc1ccc(/C=C(\CCC(=O)O)c2nc3ccccc3s2)cc1[N+](=O)[O-]	6	16	0	i	-2
O=C(OCc1ccccc1)N1Cc2ccnnc2CC1c1ccccc1Br (stereo not given)	1	6	.	i	0
CCCCOC(=O)c1ccc(-c2ccc(/C=N/NC(=S)NCC)o2)cc1	6	2	-2	+	1
CCOC(=O)c1c(NC(C)=O)sc2c(O)c(Br)cc(Br)c12	0	44*	-18	i	1
CC(NC(=O)c1ccccc1Cl)c1nnc(SCC(=O)Nc2ccc(C(=O)O)cc2)n1C (stereo not given)	-7	2	16*	i	-3
COC(=O)C1=C(C)N(Cc2ccccc2C(F)(F)F)C(=NCC2CC2)NC1c1cccc(F)c1 (stereo not given)	.	4	.	.	.
CCCCNc1ccc2c(c1)OC[C@H](Cc1ccccc1)NS2(=O)=O	.	1	.	.	.
CC(=O)OC12CCCN(C1)/C(=C/c1cccc(Cl)c1)C2 (stereo not given)	.	1	.	.	.
N#Cc1cnn2c(=O)[nH]cnc12	-4	-1	.	i	-1
COC(=O)[C@]12C[C@H](CC(=O)NCc3cccc(C(F)(F)F)c3)C(=O)N(Cc3cccc4ccccc34)C1=C[C@H](C(C)(C)C)O[C@@H]2C	.	2	.	.	.
COc1ccc(OC)c(CCNC(=O)Cn2ccc3cc(S(=O)(=O)N4CCCC4)ccc32)c1	-2	0	0	i	0
C#CCNC(=O)C[C@H]1C[C@@]2(C(=O)OC)C(=C[C@H](C(C)(C)C)O[C@@H]2C)N(Cc2ccccc2)C1=O	.	0	.	.	.
CC1CCC2(CC1)CCN(CCCOC(=O)Nc1cccc(F)c1)C2=O (stereo not given)	.	-3	.	.	.
COc1cc(/C=N/NC(=O)c2nnn(-c3nonc3N)c2C(C)C)ccc1OCc1ccccc1	30	1	35*	i	0
CN1CCN(S(=O)(=O)c2ccc(NC(=O)c3ccc(Br)o3)cc2)CC1	-2	7	-1	i	0
COc1ccc2ccccc2c1C1CC(=O)N2CN(C3CCCCC3)CSC2=C1C#N (stereo not given)	4	39*	-8	i	-2
COC(=O)CNC(=O)CSc1nc2c(sc(=S)n2-c2ccccc2)c(=O)[nH]1	-5	9	0	i	0
CC1(C)C(=O)OC(c2ccccc2)C(C)(C)C1=O (stereo not given)	-2	0	-2	i	4
COc1ccc(Cl)cc1NC(=O)NNC(=O)c1ccccn1	-4	4	77*	i	2
Nc1cc(=O)[nH]c(SCC(=O)N2CCCC2)n1	-7	3	0	i	0
CCc1nc(N)nc(N)c1-c1ccc(Cl)cc1	-6	1	1	+	.
CCOC(=O)Cc1csc(NC(=O)Nc2ccc(C)cc2)n1	4	21	14*	i	13
C[C@@H]1O[C@H](C2CCCC2)Cc2[nH]c(=S)[nH]c(=O)c21	-8	4	.	i	0
Nc1c(C(=O)NCc2ccccc2)c2nc3ccccc3nc2n1-c1ccc2c(c1)OCO2	5	3	0	+	1
CC(=O)NS(=O)(=O)c1ccc(NC(=O)C2c3ccccc3Oc3ccccc32)cc1	-1	14	11*	i	0
